Rows were chosen to be rich in hits. Some 5.9% of all compounds tested hit in one or more screens of this group.
ABHD5-PLIN5 inh: inhibitors of human ABHD5-perilipin-5 interaction; Split G. princeps luciferase complementation, luminescence, 4 h; inhibition, % at 4 µM; 360,000 tested, 0.78% active; AID 602281;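 active = inhibition above the mean inhibition across every tested compound plus 3 SD, cut at about 22% in these data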;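 also: 0% = DMSO only wells and the 100% control is not disclosed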
Rtt109 Vps75: blocks Candida albicans Rtt109/Vps75 acetyltransferase activity; Q5AAJ8; purified Rtt109/Vps75, ThioGlo CoA-SH fluorescence, 4 h; inhibition, % at 34.9 µM; 330,000 tested, 0.16% active;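 active = inhibition of at least 50% in every replicate; inconclusive = best replicate reaches 50% inhibition but some replicates fall short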
LANA-H2B inh: blocks KSHV LANA binding to histone H2A/H2B; Q9QR71; cell-free LANA-H2A/H2B peptide, fluorescence polarization; inhibition, % (test concentration not listed); 320,000 tested, 0.6% active; in the data active = inhibition mostly above about 10%, no sharp cut-off; inactive = mostly below about 6.7%
Target sequence (Q9QR71 whole entry, looked up): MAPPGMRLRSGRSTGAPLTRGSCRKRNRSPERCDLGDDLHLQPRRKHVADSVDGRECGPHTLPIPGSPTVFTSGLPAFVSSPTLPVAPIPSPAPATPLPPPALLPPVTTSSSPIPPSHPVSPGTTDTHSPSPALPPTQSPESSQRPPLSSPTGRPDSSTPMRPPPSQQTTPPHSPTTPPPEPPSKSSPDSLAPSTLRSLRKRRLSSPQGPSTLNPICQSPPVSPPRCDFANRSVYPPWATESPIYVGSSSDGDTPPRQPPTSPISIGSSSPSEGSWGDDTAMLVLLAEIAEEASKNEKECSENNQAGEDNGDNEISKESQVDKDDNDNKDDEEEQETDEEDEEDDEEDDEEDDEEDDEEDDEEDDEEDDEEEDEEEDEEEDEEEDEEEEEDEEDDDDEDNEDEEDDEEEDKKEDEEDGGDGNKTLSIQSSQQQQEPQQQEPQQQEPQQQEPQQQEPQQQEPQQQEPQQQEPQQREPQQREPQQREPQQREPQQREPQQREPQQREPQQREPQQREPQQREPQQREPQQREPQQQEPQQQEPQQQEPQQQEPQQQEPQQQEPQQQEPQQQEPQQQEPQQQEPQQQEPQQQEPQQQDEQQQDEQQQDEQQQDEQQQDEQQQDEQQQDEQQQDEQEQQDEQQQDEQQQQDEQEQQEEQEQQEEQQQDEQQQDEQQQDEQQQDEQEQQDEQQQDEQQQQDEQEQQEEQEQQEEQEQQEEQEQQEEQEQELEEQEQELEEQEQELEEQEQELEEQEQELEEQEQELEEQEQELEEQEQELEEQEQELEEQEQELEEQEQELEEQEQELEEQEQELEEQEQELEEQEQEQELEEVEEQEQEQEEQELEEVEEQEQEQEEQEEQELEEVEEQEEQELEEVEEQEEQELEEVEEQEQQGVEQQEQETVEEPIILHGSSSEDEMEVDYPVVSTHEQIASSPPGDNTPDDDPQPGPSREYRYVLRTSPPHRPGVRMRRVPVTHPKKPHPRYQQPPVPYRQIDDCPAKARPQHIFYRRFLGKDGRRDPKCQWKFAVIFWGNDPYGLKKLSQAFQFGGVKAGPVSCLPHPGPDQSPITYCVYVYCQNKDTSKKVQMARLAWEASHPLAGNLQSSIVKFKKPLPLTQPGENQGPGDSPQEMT
ALR H2O2 inh: human ALR oxidase inhibition via reduced H2O2 | P55789 | purified ALR, DTT oxidation, H2O2 HRP-luminol luminescence | inhibition, % (test concentration not listed) | 290,000 tested, 3.8% active | AID 485317;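 active = mean replicate inhibition above about 79%, with every replicate also reaching it, limit read from the data; inconclusive = only one of the two criteria met; inactive = mean below limit and not every replicate reaching it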
PRMT1 inh: inhibitors of human PRMT1. Q99873. recombinant PRMT1, activity-based probe fluorescence polarization. inhibition, % at 2.79 µM. 370,000 tested, 1.3% active. AID 652257;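 active = inhibition above about 21% made by adding two undisclosed values, limit read from the data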
rCAG binder: molecules binding r(CAG) RNA repeats. r(CAG) RNA repeat, TO-PRO-1 dye displacement fluorescence. inhibition, % at 3 µM. 370,000 tested, 1.3% active;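 active = inhibition above the plate cutoff, the mean of all test compounds on that plate plus 3 SD, cut at about 35% in these data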;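 also: 0% = DMSO alone and 100% = 100 µM mitoxantrone as full dye displacement; higher means more dye released from RNA so lower well fluorescence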
ABHD5 PLIN5 conf: confirmation of human ABHD5-PLIN5 interaction inhibitors; shares compounds with ABHD5-PLIN5 inh; biochemical ABHD5-PLIN5 interaction, luminescence; inhibition, % at 4 µM; 2,200 tested, 67% active; in the data active = inhibition above about 23%;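 also: 0% = DMSO vehicle wells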
HNF4 split-luc: counter-screen for ABHD5-PLIN5 inhibitors: HNF4 split-luciferase. shares compounds with ABHD5-PLIN5 inh. HNF4 dimerization, luminescence, biochemical. inhibition, % at 4 µM. 2,200 tested, 77% active. AID 651674;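 active = mean inhibition across replicate wells exceeding the computed hit threshold, cut at about 13% in these data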;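 also: light from luciferase halves that rejoin when HNF4 fusion proteins dimerize; 0% = DMSO only wells and the 100% control is not given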
Active calls of the source: *.

Results for COc1ccc(OC)c(NC(=O)CN2C(=O)CSc3ccc(S(=O)(=O)N4CCCC4)cc32)c1 ?
ABHD5-PLIN5 inh: 54*; Rtt109 Vps75: 8; LANA-H2B inh: 3; ALR H2O2 inh: -12; PRMT1 inh: -4; rCAG binder: 2; ABHD5 PLIN5 conf: 1; HNF4 split-luc: 7

How did Cc1ccccc1Nc1nc2nonc2nc1N1CCOCC1 do in these assays?
ABHD5-PLIN5 inh: 25*; Rtt109 Vps75: 9; LANA-H2B inh: 2; ALR H2O2 inh: -31; PRMT1 inh: 0; rCAG binder: -2; ABHD5 PLIN5 conf: 1; HNF4 split-luc: 2

How did O=C(/C=C/c1ccccc1[N+](=O)[O-])c1ccc(F)cc1 do in these assays?
ABHD5-PLIN5 inh: 34*; Rtt109 Vps75: 12; LANA-H2B inh: 5; ALR H2O2 inh: 98*; PRMT1 inh: 1; rCAG binder: -2; ABHD5 PLIN5 conf: 86*; HNF4 split-luc: 83*

How did CCc1noc(C)c1C(=O)Nc1cc(S(=O)(=O)N(CC)CC)ccc1N1CCOCC1 do in these assays?
ABHD5-PLIN5 inh: 9; Rtt109 Vps75: 10; PRMT1 inh: 7; rCAG binder: 6

Results for O=c1[nH]c(/C=C\c2cccc(O)c2)nc(O)c1[N+](=O)[O-] ?
ABHD5-PLIN5 inh: 52*; Rtt109 Vps75: 7; LANA-H2B inh: -6; ALR H2O2 inh: 40; PRMT1 inh: 4; rCAG binder: 4; ABHD5 PLIN5 conf: 52*; HNF4 split-luc: 43*

How did COc1ccccc1-c1ncn(Cc2cccc(-c3ccccc3)c2)c1-c1ccco1 do in these assays?
ABHD5-PLIN5 inh: 25*; PRMT1 inh: 10; rCAG binder: 7; ABHD5 PLIN5 conf: 22*; HNF4 split-luc: 37*

What do the screens show for `C=CCn1c(SCC(=O)N2CCOCC2)nc2scc(-c3ccco3)c2c1=O`?
ABHD5-PLIN5 inh: 33*; Rtt109 Vps75: -4; LANA-H2B inh: -1; ALR H2O2 inh: 69; ABHD5 PLIN5 conf: 23*; HNF4 split-luc: 49*

How did O=C(/C=C/c1cccnc1)c1ccc(F)c(F)c1 do in these assays?
ABHD5-PLIN5 inh: 71*; Rtt109 Vps75: 8; LANA-H2B inh: -1; ALR H2O2 inh: 16; PRMT1 inh: 8; rCAG binder: 3; ABHD5 PLIN5 conf: 97*; HNF4 split-luc: 95*

How did COc1cc(C(C[N+](=O)[O-])c2c(N)n(C)c(=O)n(C)c2=O)ccc1O (stereo not drawn) do in these assays?
ABHD5-PLIN5 inh: 45*; Rtt109 Vps75: 9; LANA-H2B inh: 2; ALR H2O2 inh: 73; PRMT1 inh: 9; rCAG binder: -1; ABHD5 PLIN5 conf: 37*; HNF4 split-luc: 55*

Results for COC(=O)c1cc(C)nc2c1C(=O)C(=O)C=C2N1CCOCC1 ?
ABHD5-PLIN5 inh: 39*; Rtt109 Vps75: 6; LANA-H2B inh: -4; ALR H2O2 inh: 4; PRMT1 inh: 0; rCAG binder: 1; ABHD5 PLIN5 conf: 73*; HNF4 split-luc: 53*

How did COC(=O)[C@@]1(Cc2ccc(F)cc2)[C@H]2c3cc(C(=O)N(C)C)n(CCCNc4ncc(C(F)(F)F)cc4Cl)c3C[C@H]2CN1C(=O)c1ccccc1 do in these assays?
ABHD5-PLIN5 inh: 25*; PRMT1 inh: 0; rCAG binder: 16; ABHD5 PLIN5 conf: 8; HNF4 split-luc: 5

Results for COc1ccc(-n2sc3ccc(F)cc3c2=O)cc1 ?
ABHD5-PLIN5 inh: 86*; Rtt109 Vps75: 159*; LANA-H2B inh: 2; ALR H2O2 inh: 6; PRMT1 inh: 87*; rCAG binder: 8; ABHD5 PLIN5 conf: 93*; HNF4 split-luc: 120*

Results for N#Cc1cn(Cc2cccc(Cl)c2)c2ccccc12 ?
ABHD5-PLIN5 inh: -1; Rtt109 Vps75: 4; LANA-H2B inh: 1; ALR H2O2 inh: -3; PRMT1 inh: -1; rCAG binder: 0

Results for C=CCCC1CN(Cc2ccc(OC)cc2)S(=O)(=O)c2c(cccc2Sc2ccc(OC)c(OC)c2)O1 (stereo not drawn) ?
PRMT1 inh: -2; rCAG binder: 12

What do the screens show for `COC(=O)[C@]12C[C@H](CC(=O)NCCC(C)C)C(=O)N(Cc3ccco3)C1=C[C@H](COCc1ccccc1)O[C@@H]2C`?
PRMT1 inh: 4; rCAG binder: 3

What do the screens show for `C#CCN(C[C@@H]1[C@@H](OC(=O)NC2CCCC2)[C@@H](OC(=O)NC2CCCC2)Cn2c(=O)ccc(=O)n21)S(=O)(=O)c1ccc(C)cc1`?
ABHD5-PLIN5 inh: 38*; PRMT1 inh: 5; rCAG binder: 2; ABHD5 PLIN5 conf: 64*; HNF4 split-luc: 24*

Results for O=c1c(Br)ccc(Br)cc1Br ?
ABHD5-PLIN5 inh: 84*; Rtt109 Vps75: 7; PRMT1 inh: 62*; rCAG binder: 3; ABHD5 PLIN5 conf: 101*; HNF4 split-luc: 111*

How did CC[C@H](C)[C@H](NC(=O)OCc1ccccc1)C(=O)OCC(=O)N1CCN(c2ccc(F)cc2)CC1 do in these assays?
ABHD5-PLIN5 inh: 1; Rtt109 Vps75: 6; PRMT1 inh: -6; rCAG binder: -2

Results for CSc1nc(O)c(C(c2cccc([N+](=O)[O-])c2)c2c(O)nc(SC)[nH]c2=O)c(=O)[nH]1 ?
ABHD5-PLIN5 inh: 25*; Rtt109 Vps75: 18; LANA-H2B inh: 0; ALR H2O2 inh: 63; PRMT1 inh: 7; rCAG binder: -3; ABHD5 PLIN5 conf: 1; HNF4 split-luc: 18*

Results for COc1ccc([C@@H]2C[C@H]3[C@@H](CN2S(=O)(=O)c2ccccc2)C(=O)C[C@@H](c2ccccc2F)N3S(=O)(=O)c2ccc(C)cc2)cc1 ?
ABHD5-PLIN5 inh: 7; PRMT1 inh: 7; rCAG binder: 11

What do the screens show for `COCCN1C(=O)[C@H]2C[C@@]13O[C@H](C1CCCCC1)N=C3CC1c3ccccc3C[C@@]12C` (stereo partly drawn)?
PRMT1 inh: 1; rCAG binder: -2

How did O=C(O)CCc1ccc(-c2cccs2)n1NC(=O)c1ccc(Cl)cc1Cl do in these assays?
ABHD5-PLIN5 inh: 4; Rtt109 Vps75: 2; LANA-H2B inh: -8; ALR H2O2 inh: 71; PRMT1 inh: 8; rCAG binder: 14

Results for C=CC(=O)N1C/C(=C/c2ccc(F)cc2)C(=O)/C(=C\c2ccc(F)cc2)C1 ?
ABHD5-PLIN5 inh: 100*; Rtt109 Vps75: 4; PRMT1 inh: 12; rCAG binder: 2; ABHD5 PLIN5 conf: 102*; HNF4 split-luc: 105*

High-throughput results: PubChem, several laboratories
